NS1 inh: inhibitors of influenza NS1 protein function; AID 2326; 270,000 tested, 0.4% active; Potency, µM (series often up to 46.1 µM); calls by dose curve; note: actives are rising curves; nearly all actives have a fitted effect of over 50% in size
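Growth recovery, yeast-based: influenza A NS1 expressed in S. cerevisiae causes slow growth, and suppressors are detected by OD600. The parent strain without NS1 is used as positive control.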
Pf growth 48h: inhibits P. falciparum growth in the first generation, 48 h | P. falciparum luciferase growth in erythrocytes, 48 h | Potency, µM (titrated, usually from 28.7 µM), usual class: inhibitors | 310,000 tested, 5.9% active | AID 504832
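Compounds are pin-transferred into medium, infected erythrocytes (2% hematocrit, 0.1% parasitemia final) are added, and plates sit one parasite generation at 37 C in 5% CO2. Detection reagent is then added and luminescence measured.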
Shiga inhibitor: inhibitors of Shiga toxin in Vero cells. Vero cells, Shiga toxin protein synthesis inhibition reporter. inhibition, % at 38.7 µM. AID 2315. 290,000 tested, 9.2% active; in the data active = inhibition mostly above about 28%, no sharp cut-off; inactive = mostly below about 43%
Pf growth 96h: P. falciparum growth inhibition at 96 hour, primary screen for plastid delayed-death inhibitors; AID 504834; P. falciparum luciferase reporter growth, 96 h; 320,000 tested, 6.9% active; Potency, µM (titrated, usually from 28.7 µM), hits mostly inhibitors
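Compounds incubated with erythrocytes infected by luciferase-expressing P. falciparum (2% hematocrit, 0.05% parasitemia final) for 96 hours, 37 C in 5% CO2. Growth inhibition scored as decreased luciferase luminescence.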
CHX counter: counter-screen for Shiga toxin inhibitors: cycloheximide protein synthesis inhibition | cell reporter, cycloheximide protein synthesis inhibition counterscreen | max response, % | 300,000 tested, 12% active; in the data active = max response mostly above about 13%, no sharp cut-off; inactive = mostly below about 14%; note: read at 38.3 µM for the half of the compounds with a filed dose
Hits are given with their value; i = inactive; ? = inconclusive; nt = no result shown; ! = repeats disagree. Only some compounds are listed: those with a hit (about 21% of all), similar ones and a draw of the others. Unless noted, calls come from the whole dose curve; as a rule, active = well fitted inhibition curve with a large enough effect; inconclusive = small, poorly fitted or top-dose-only effect, or another doubt; inactive = no such curve, though single readings can be large or run the other way.

SMILES | NS1 inh | Pf growth 48h | Shiga inhibitor | Pf growth 96h | CHX counter
CCOc1cc(CNCc2ccncc2)cc(Br)c1OCc1ccc(F)cc1 | i | ? | i | ? | i
CCCCC[CH2][Hg][S]C1=C2N=CNC2NC(N)=N1 (configuration not stated) | i | nt | nt | nt | nt
CN(C)CCN(C(=O)c1ccc2ccccc2c1)c1nc2ccc(Br)cc2s1 | i | i | i | ? | 16
COCCn1c(C)cc(/C=N/NC(=O)c2cccnc2)c1C | i | i | 69 | i | 22
O=S(=O)(Cc1ncc(C(F)(F)F)cc1Cl)c1ccccc1 | i | i | 51.0 | i | 44.5
Cc1cc(C)c(S(=O)(=O)N2CCCCC2)c(C)c1N(C)S(=O)(=O)c1ccccc1 | i | ? | i | ? | i
Nc1c2c(nc3ccccc13)CCN(Cc1ccccc1)C2 | i | ? | i | 8.28µM | 14.6
CC(C)CC(=O)N1CCN(Cc2ccc(Br)cc2)CC1 | i | i | i | ? | i
O=C(NCCN1CCOCC1)c1cc2ccccc2oc1=O | i | i | 35.2 | ? | i
Cc1ccc2nc(C)cc(C(=O)N3CCCC(N4CCN(c5ccccc5C)CC4)C3)c2c1 (configuration not stated) | i | 11.7µM | i | i | i
CCCCCn1c(NC(=O)c2ccco2)c(S(=O)(=O)c2ccc(C)cc2)c2nc3ccccc3nc21 | i | 5.2µM | i | ? | i
O=C(NNC(=O)c1ccc2ccccc2c1O)c1cccs1 | i | i | i | ? | i
O=C(Nc1nccs1)c1ccc(Br)o1 | i | i | 69 | i | 33
COc1ccc(-c2cnc(SCC(=O)Nc3ccc4c(c3)OCO4)n2Cc2ccco2)cc1 | i | nt | i | nt | 14
c1ccc(Cn2nnnc2CN2CCN(c3ncccn3)CC2)cc1 | i | i | i | 4.7µM | i
Cc1cccc(C)c1NC(=S)N/N=C1\CC2CC=CC12 (configuration not stated) | i | ? | i | 9.28µM | i
Cc1cccc(-n2c(Cc3ccccc3)nnc2SCc2ccc([N+](=O)[O-])cc2)c1 | i | ? | i | 7.4µM | i
O=C(COc1ccc(F)cc1)NCCCn1ccnc1 | i | i | i | i | i
Cc1ccc(S(=O)(=O)N2[C@@H](c3ccccc3F)C(C(=O)O)=CC[C@H]2c2cccc(C)c2)cc1 | nt | ? | nt | i | nt
Cc1ccc(C(=O)N/N=C/c2ccc(N3CCOCC3)cc2)c(C)c1 | nt | i | i | i | i
CC1CCCCN1C(=O)CSc1nnc(-c2cccnc2)o1 (configuration not stated) | i | i | i | i | i
Cc1ccc(/C=C(\C#N)c2nc3ccccc3[nH]2)s1 | i | ? | 52.9 | 1.65µM | 49.4
CCN(CC)CCSc1nnc2c3cc(F)ccc3n(Cc3ccccc3)c2n1 | i | nt | i | i | i
CCS(=O)(=O)n1nc(-c2ccccc2)cc1N | ? | nt | i | 1.31µM | i
CN(C)CCCN(C(=O)c1ccc2ccccc2c1)c1nc2cc3c(cc2s1)OCO3 | i | ? | i | 10µM | i
SMILES | NS1 inh | Pf growth 48h | Shiga inhibitor | Pf growth 96h | CHX counter
COc1cc(/C=N/NC(=O)c2cccnc2)ccc1OS(=O)(=O)c1cc(C)ccc1C | i | ? | i | ? | 17
COCC(=O)N/N=C\c1ccccc1OC/C=C/c1ccccc1 | i | i | i | i | i
Fc1ccc(-c2csc(NC3=NCCC3)n2)cc1 | nt | i | 109.3 | i | 21.4
CCOC(=O)C1(Cc2ccc(OC)cc2)CCN(C(=O)CCn2cccn2)CC1 | i | i | i | i | 30
Cc1ccc(C(=O)C(C)OC(=O)Cn2c(C)csc2=O)cc1 (configuration not stated) | i | i | i | i | i
O=C1SC(SC(=Nc2ccccc2)Nc2ccccc2)C(=O)N1c1ccccc1 (configuration not stated) | i | i | 60 | i | 41
O=C(CCC(=O)NCc1ccccc1)NCc1ccccc1 | i | i | i | i | i
CCn1c(C)nnc1SCC(=O)Nc1ccc2c(c1)OCCO2 | i | i | i | i | 13
COc1cc(OC)cc(C(=O)NC(=S)NNC(=O)[C@H]2C[C@@H]2c2ccccc2)c1 | i | ? | i | i | i
COc1ccc(N=Nc2nc3ccc(Br)cc3n2C)cc1 | i | ? | 70 | i | 40
O=C1C=CC(=O)N1CCNc1ncc(C(F)(F)F)cc1Cl | i | i | i | i | i
C=CCOc1cccc(/C=N/NC(=O)CN(c2cc(Cl)ccc2OC)S(=O)(=O)c2ccc(C)c([N+](=O)[O-])c2)c1 | i | ? | i | 1.17µM | i
O=C(CSc1nc2ccsc2c(=O)n1NC(=O)c1ccccc1)Nc1nccs1 | i | i | 36 | i | 41
CC(C)(C)n1nc2c(c1NC(=O)c1ccc([N+](=O)[O-])cc1)CS(=O)(=O)C2 | i | i | i | 8.3µM | i

Source: PubChem (National Center for Advancing Translational Sciences (NCATS))
